DT40 TDP1 no CPT: qHTS for Inhibitors of human tyrosyl-DNA phosphodiesterase 1 (TDP1): qHTS in cells in absence of CPT. DT40 Tdp1-/- hTDP1 cells, no CPT, ATP luminescence, 48 h. Potency, µM (doses to about 46.2 µM), for inactives: at the highest dose activity change, negative = growth inhibition, most hits filed as inhibitors. hit rate 15% among 420,000. AID 686978, 2013; note: potency is the fitted concentration of half-maximal effect; nearly all actives have a fitted effect of over 55% in size
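Luminescent ATP content (CellTiter-Glo) served as the growth readout. Knockout chicken DT40 cells expressing human TDP1 were exposed to compounds without camptothecin for a minimum 48 hr at 37 °C.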
IL1B secr inh: qHTS for Inhibitors of Inflammasome Signaling: IL-1-beta AlphaLISA Primary Screen. THP-1 LPS/ATP IL-1B secretion, AlphaLISA, 16 h; stronger effect = lower value. activity change, % at 57.5 µM. hit rate 4.7% among 360,000; in the data active = activity change below about -50%; inconclusive = mostly about -30% to -49%
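THP-1 cells pretreated 1 hr with compounds (up to 57.5 uM final), then stimulated with LPS (250 ng/mL final) plus ATP (1.25 mM final); secreted IL-1B measured by AlphaLISA after 16 hr, decreased signal indicating inhibition.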
HT1080 IDH1KD tx: qHTS for induction of synthetic lethality in tumor cells producing 2HG: qHTS for the HT-1080-IDH1KD cell line; hit rate 2% among 360,000; HT-1080 IDH1 knockdown viability, ATP luminescence, 48 h; Potency, µM (titrated, usually from 46.1 µM), inactives show top-dose activity, negative = toxicity, most hits filed as cytotoxic;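 note: potency is the fitted concentration of half-maximal effect; 0% = DMSO wells and -100% = cell-free medium wells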
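After a 2 h attachment period, IDH1KD HT-1080 cells took pin-transferred compound for 48 h at 37 °C; ATP-based luminescence after 10 min room-temperature reagent incubation reported viability.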
HT1080-NT tox: qHTS for induction of synthetic lethality in tumor cells producing 2HG: qHTS for the HT-1080-NT fibrosarcoma cell line. HT-1080-NT fibrosarcoma viability, CellTiter-Glo ATP luminescence, 48 h. Potency, µM (top dose mostly 46.1 µM), for inactives: at the top dose activity, negative = less viability, most hits filed as cytotoxic. hit rate 1.6% among 360,000;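 note: NT is the 2HG producing partner of a matched IDH1 knockdown line; potency is the fitted concentration of half-maximal effect; 0% = DMSO-treated cells and -100% = media-only wells without cells; nearly all actives have a fitted effect of over 55% in size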
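Viability of the 2HG-overproducing fibrosarcoma line after 48 hours of compound exposure at 37 degrees C was determined by luminescence with CellTiter-Glo, and concentration-effect curves were then fitted and categorized.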
uPA generation: qHTS for Inhibitors of Cell Surface uPA Generation. Potency, µM (doses to about 38.3 µM), without a hit: at the top dose activity change, negative = inhibition, hits mostly inhibitors. hit rate 0.31% among 330,000. cell surface uPA generation assay, qHTS; active = well fitted inhibition curve with a large enough effect; inconclusive = small, poorly fitted or top-dose-only effect; inactive = no such curve, though single readings can be large or run the other way; tested in mouse RAW 264.7 cells; note: potency is the fitted concentration of half-maximal effect; nearly all actives have a fitted effect of over 55% in size
DT40 TDP1 CPT: qHTS for Inhibitors of human tyrosyl-DNA phosphodiesterase 1 (TDP1): qHTS in cells in presence of CPT; AID 686979, 2013; Potency, µM (series often up to 46.2 µM), for inactives: at the highest dose activity change, negative = growth inhibition, actives largely listed as inhibitors; hit rate 12% among 420,000; chicken DT40 Tdp1-/-;hTDP1 cells + 20 nM CPT, ATP luminescence, 48 h; note: potency is the fitted concentration of half-maximal effect; nearly all actives have a fitted effect of over 55% in size
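Chicken DT40 Tdp1-/- cells complemented with human TDP1, 400 cells/well, exposed to compounds plus 20 nM camptothecin for at least 48 h at 37 C; viability read as ATP content by CellTiter-Glo luminescence.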
Numbers without * were called inactive; ? = inconclusive; . = no result given. The list is not random: actives were taken first. Their share in the collection is about 19%. Unless noted, calls come from the whole dose curve; as a rule, active = well fitted curve in the direction sought with a large enough effect; inconclusive = small, poorly fitted or top-dose-only effect, or another doubt; inactive = no such curve, though single readings can be large; an effect the other way counts as inactive or inconclusive. Unless noted, % is set by controls: 0 for no effect and ±100 for the full control effect.

SMILES	DT40 TDP1 no CPT	IL1B secr inh	HT1080 IDH1KD tx	HT1080-NT tox	uPA generation	DT40 TDP1 CPT
CO/N=C/c1ccc(N2CCN(C(=O)c3ccc(Cl)cc3Cl)CC2)c([N+](=O)[O-])c1	5.8µM*	-62*	?	?	.	10µM*
CCN(C[C@H]1N[C@@](Cc2ccccc2)(C(=O)OC)[C@H]2C(=O)N(Cc3ccccc3)C(=O)[C@@H]12)S(=O)(=O)c1ccc(C(F)(F)F)cc1	?	-18	0%	7%	16%	?
C[N+](C)(C)CCN1CCc2ccccc21	-19%	0	4%	12%	.	-6%
O=C1CC(c2nc3ccccc3n2CCCCOc2ccccc2)CN1c1ccccc1Cl (stereo not drawn)	15µM*	.	.	.	.	10µM*
CN(C)c1ccc(N/C(=N\S(=O)(=O)c2cccs2)c2ccccc2)cc1	6.5µM*	-23	-7%	-4%	1%	?
Cc1c(C(=O)N2CC3CCC2C3)sc2ncnc(NCCc3c[nH]c4ccccc34)c12 (stereo not drawn)	23µM*	.	.	.	.	?
O=c1c(-c2cc(F)cc(F)c2)nc2cncnc2n1C1CC1	1%	.	.	.	.	1%
O=C(c1ccc([N+](=O)[O-])s1)N1CCN(c2ncccn2)CC1	?	15	0%	0%	.	21µM*
COc1ccccc1-n1nnnc1SCC(=O)NCC1CCCO1 (stereo not drawn)	1%	5	9%	6%	12%	-8%
Cc1cc(OC(C)C(=O)NCC2CCC(C(=O)O)CC2)c2c(C)cc(=O)oc2c1 (stereo not drawn)	2%	10	-4%	1%	3%	-14%
CCOc1ccccc1C(=O)NCc1ccc2c(c1)OCO2	-23%	3	4%	1%	1%	-29%
CCc1nnc(NC(=O)c2cc(S(=O)(=O)N(C)c3ccc(OC)cc3)ccc2Cl)s1	3%	26	2%	3%	-1%	10%
Cc1cc(OCc2nc(N)nc(N)c2-c2ccc(Cl)c(Cl)c2)ccc1[N+](=O)[O-]	0.13µM*	-53*	0.82µM*	?	-10%	0.58µM*
CCN(Cc1ccncc1)C(=O)c1ccccc1NS(=O)(=O)c1ccc(Br)cc1	-19%	33	3%	-18%	-9%	-21%
COc1cccc(NC(=O)C(=O)NCC2CCCN2S(=O)(=O)c2cccs2)c1 (stereo not drawn)	-58%	-7	4%	0%	.	-46%
CCc1ccccc1NC(=O)C1CCN(S(=O)(=O)c2ccc3[nH]c(=O)ccc3c2)CC1	9%	.	.	.	.	5%
O=C(O)c1cn[nH]c1-c1cccc([N+](=O)[O-])c1	10%	27	15%	13%	3%	0%
O=c1c(Cl)c(NCc2ccccc2)cnn1C12CC3CC(CC(C3)C1)C2	?	-1	-2%	-6%	-5%	-7%
Cc1cnc(SCc2ccccn2)nc1C1CCCN(C(=O)c2ccc3c(c2)OCO3)C1 (stereo not drawn)	?	.	.	.	.	21µM*
CC(C)(CO)NC(=S)NCc1ccco1	-3%	-5	17%	5%	-4%	3%
O=C(COC(=O)CNC(=O)c1ccc(Br)o1)Nc1ccccc1OC(F)F	-12%	14	7%	9%	8%	-3%
Oc1c(C(c2ccc(Cl)cc2)N2CCOCC2)sc2nc(-c3ccco3)nn12 (stereo not drawn)	-18%	.	.	.	.	-8%
COC(=O)c1nc(-c2ccccc2)nc(-c2ccccc2)c1C(=O)OC	-13%	38	4%	0%	-2%	13%
Cn1nccc1C(=O)N1CCOCC1	25%	-4	8%	11%	1%	11%
CC(C)CCOc1ccc(C(=O)O)cc1	13%	18	3%	2%	-2%	12%
SMILES	DT40 TDP1 no CPT	IL1B secr inh	HT1080 IDH1KD tx	HT1080-NT tox	uPA generation	DT40 TDP1 CPT
CCOC(=O)/C=c1\s/c(=C\c2ccc(C)cc2)c(=O)n1CC(=O)NCc1ccco1	?	17	10%	6%	0%	16µM*
CCOc1cccc(C(=O)Nc2ccccc2N2CCN(C(=O)C(C)C)CC2)c1	?	-53*	-2%	8%	5%	?
CCNc1ncc2nc(-c3ccc(Cl)cc3)c(=O)n(Cc3cccc(OC)c3)c2n1	-17%	.	.	.	.	-29%
CCn1c2ccccc2c2cc(NS(=O)(=O)c3ccccc3C)ccc21	21µM*	13	?	?	-9%	?
Cn1c(=O)c2cc(NC(=O)CCc3ccc4c(c3)OCO4)ccc2n1Cc1ccc(F)cc1	?	?	?	-5%	.	16µM*
Cc1ccccc1C(=O)Nc1ccc(N(C)C)c2ccccc12	3.7µM*	-12	-4%	-8%	-1%	?
O=C(Nc1ccc2c(c1)OCCO2)C1c2ccccc2OCC(=O)N1Cc1cccnc1 (stereo not drawn)	-1%	-14	11%	24%	.	9%
COc1ccc(NC(=O)C(=O)NCC2CCCN2S(=O)(=O)c2cc(C)ccc2C)cc1 (stereo not drawn)	2.6µM*	-3	18µM*	?	-11%	4.1µM*
COc1ccc(N2CCN(CC(=O)c3ccccc3)CC2)cc1	?	6	18%	1%	-1%	?
COCCNc1nc2sc3c(c2c(=O)n1Cc1ccco1)CCCCC3	16µM*	12	?	-25%	3%	13µM*
COc1ccc(S(=O)(=O)NCC2CCCO2)cc1NC(=O)c1ccccc1F (stereo not drawn)	-4%	10	?	?	-2%	0%
CCn1c(NCCO)nc2c(c1=O)C(C)(CC)Cc1ccccc1-2 (stereo not drawn)	16µM*	4	-29%	?	5%	?
Cc1ccc(-c2nnc(N3CCCCC3)c3ccccc23)cc1S(=O)(=O)NCC1CCCO1 (stereo not drawn)	21µM*	-26	?	?	.	18µM*
COc1ccc(NCc2nnc(SCC(=O)c3ccc(OC)cc3)o2)cc1	16µM*	-5	?	-1%	.	?
CC(=O)Nc1cccc(-c2csc(C(O)c3ccc(F)cc3)n2)c1 (stereo not drawn)	-26%	62	-2%	0%	.	?
O=C(NCC(=O)N1CCN(S(=O)(=O)c2ccccc2C(F)(F)F)CC1)c1sc2ccccc2c1Cl	12µM*	5	7%	1%	3%	?
COC(=O)c1ccc(NC(=O)CC2C(=O)N(c3ccc(Cl)cc3)C(=O)N2Cc2ccco2)cc1 (stereo not drawn)	18µM*	.	.	.	.	16µM*
COc1ccccc1Nc1nc(-c2ccccc2Cl)c2cc(Br)ccc2n1	2.3µM*	.	.	.	.	3.7µM*
CCC(=O)Oc1ccc(NC(=O)c2ccc(S(=O)(=O)N3CCCC3)cc2)cc1	21µM*	0	-23%	-13%	.	?
O=C(NCc1ccccc1)c1cccc(COc2ccccc2Cl)c1	-24%	-63*	-22%	-19%	-1%	-15%
CCOc1ccc(NC(=O)CSc2ccc(-c3sc(-c4ccccc4)nc3C)nn2)cc1	?	.	.	.	.	-88%

Bioassay records as filed in PubChem.
